The record followed here is PubChem BioAssay (NCATS).

Assay [1] concerns the target Lysosomal acid glucosylceramidase (Homo sapiens) (UniProt P04062). The experiment in a line: Glucocerebrosidase-p2 (AID 348; in the data active = potency below about 10 µM; note: potency is the fitted concentration of half-maximal effect). Conditions: purified GBA, blue fluorogenic substrate, 40 min. The method, boiled down: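 Normal human glucocerebrosidase (0.2 nM) with blue fluorogenic substrate (80 uM final) in citrate/phosphate pH 5.9 with 10mM sodium taurocholate, 0.01% tween-20; 40 min RT, NaOH/glycine stop; fluorescence Ex 365/Em 440; AC50 from a titration from 0.6 nM upwards.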

Assay [2] has as its target Cytochrome P450 1A2 (Homo sapiens) (UniProt P05177). In words: p450-cyp1a2 (AID 410; calls by dose curve; note: potency is the fitted concentration of half-maximal effect). Conditions: recombinant CYP1A2, luciferin-ME demethylation, luminescence; series mostly up to 57 µM. In outline: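 Luminescent demethylation readout: Luciferin-ME (100uM, equal to Km) turned over by 20nM CYP1A2 for 60 min at room temperature after NADPH regeneration addition, following 10 min compound preincubation. Normalization used 57 uM furafylline as full inhibition.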

A short description of assay [3]: NFAT Signaling Pathway (AID 444; active = well fitted curve in either direction with a large enough effect, not every such curve was filed as active;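 note: carbachol stimulus at about its EC50 of 1 µM final; % is set by controls: 0 for no effect and ±100 for the full control effect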). Conditions: Jurkat NFAT-bla M1, carbachol, beta-lactamase ratio, 5 h; at 7.69 µM (top of the series) unless noted. In outline:
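Jurkat cells with NFAT-driven β-lactamase reporter and co-expressed M1 receptor, stimulated with carbachol (final 1 uM, ~EC50), compound titration, 5 h at 37 °C. CCF4 loaded 1 h at RT; 460/530 nm ratio gave %activity and AC50.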

For assay [4], the target named is Glucocorticoid receptor (Homo sapiens) (UniProt P04150). In words: GR-GFP Redistribution (AID 450;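 active = compounds whose dose series gives a full or clear partial fitted curve of increased nuclear translocation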; note: potency is the fitted concentration of half-maximal effect). Conditions: U2OS GR-GFP nuclear translocation, laser cytometry, 2 h.
Chain of Glucocorticoid receptor (Homo sapiens) (P04150 whole entry, looked up, the tested form may be a part): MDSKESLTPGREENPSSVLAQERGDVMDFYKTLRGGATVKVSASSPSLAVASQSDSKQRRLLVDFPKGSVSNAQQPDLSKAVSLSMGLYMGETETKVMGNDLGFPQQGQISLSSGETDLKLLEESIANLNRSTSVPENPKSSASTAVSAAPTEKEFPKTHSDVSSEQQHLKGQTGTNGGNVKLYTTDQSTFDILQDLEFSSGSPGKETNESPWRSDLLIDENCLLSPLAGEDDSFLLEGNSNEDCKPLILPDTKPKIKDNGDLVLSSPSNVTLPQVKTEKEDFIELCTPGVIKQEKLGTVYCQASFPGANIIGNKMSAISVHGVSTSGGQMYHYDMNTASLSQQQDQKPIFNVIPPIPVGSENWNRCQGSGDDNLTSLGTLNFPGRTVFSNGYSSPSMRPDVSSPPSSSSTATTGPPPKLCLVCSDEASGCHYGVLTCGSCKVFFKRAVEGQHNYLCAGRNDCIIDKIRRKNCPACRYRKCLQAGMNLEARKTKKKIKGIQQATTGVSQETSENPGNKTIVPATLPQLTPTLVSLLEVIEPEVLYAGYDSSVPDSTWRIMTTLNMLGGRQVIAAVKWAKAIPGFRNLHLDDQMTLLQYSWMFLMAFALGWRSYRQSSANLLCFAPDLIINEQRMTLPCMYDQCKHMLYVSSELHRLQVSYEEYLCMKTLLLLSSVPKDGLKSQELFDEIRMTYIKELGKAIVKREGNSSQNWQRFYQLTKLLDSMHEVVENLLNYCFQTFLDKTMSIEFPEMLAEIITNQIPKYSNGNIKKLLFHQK
Assay [5] has the same target. The experiment in a line: GR-EFC Redistribution (AID 451; calls by dose curve; note: potency is the fitted concentration of half-maximal effect). The settings on record: CHO-K1 GR-EFC translocation, beta-gal luminescence, 2 h. In outline: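 CHO-K1 cells expressing nuclear EA and GR-ED fragments of b-gal; compounds titrated up to 46 uM final, 2 h at 37 C. GR nuclear translocation read as complemented b-gal luminescence after 1 h RT detection.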
In assay [6] the target is Mitogen-activated protein kinase 10 (Mus musculus) (UniProt Q61831). The experiment in a line: JNK3 AlphaScreen Assay (AID 530; active = well fitted curve in either direction with a large enough effect, not every such curve was filed as active;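 note: kinase came from lysate of stimulated human HepG2 cells; signal reports phosphorylation of biotinylated GST-cJun 1-79 at Ser73 with 10 µM ATP; % is set by controls: 0 for no effect and ±100 for the full control effect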). Conditions: JNK3 lysate, c-Jun phosphorylation; series mostly up to 57.1 µM. The method, boiled down:
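Activity was read by AlphaScreen after JNK3-containing HepG2 lysate (cytokine pre-activated) phosphorylated biotinylated GST-cJun with 10 uM ATP at room temperature. Phospho-Ser73 cJun antibody with Protein-A acceptor beads provided detection.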
In general terms: In Alpha technology, singlet oxygen from a donor bead excites a nearby acceptor bead.

Assay [7] addresses Cytochrome P450 3A4 (Homo sapiens) (UniProt P08684). The experiment in a line: qHTS Assay for Inhibitors and Substrates of Cytochrome P450 3A4 (AID 884). Note: nearly all actives have a fitted effect of over 50% in size. Note: potency is the fitted concentration of half-maximal effect. The settings on record: recombinant CYP3A4, Luciferin-PPXE luminescence; series mostly up to 57.1 µM. In outline: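 Luminescent readout of luciferin produced by CYP3A4 (20 nM) dealkylation of Luciferin-PPXE, 25 uM (its KM). NADPH-driven reaction ran 60 min at RT after 10 min compound preincubation; data scaled to 57 uM ketoconazole as 100% inhibition.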

Assay [8] addresses Cytochrome P450 2C19 (Homo sapiens) (UniProt P33261). In words: qHTS Assay for Inhibitors and Substrates of Cytochrome P450 2C19 (AID 899). Note: nearly all actives have a fitted effect of over 60% in size. Note: potency is the fitted concentration of half-maximal effect. The settings on record: recombinant CYP2C19, luciferin-H EGE luminescence; series mostly up to 57.1 µM. The method, boiled down: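 Luminescent read-out of luciferin formed from Luciferin-H EGE (10uM, equal to KM). Enzyme 5nM in 50mM KPO4; compound added, 10 min at 37C, then NADPH regenerating system for 60 min at 37C. Full inhibition defined by 57uM ketoconazole.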
In general terms: Quantitative high-throughput screening tests each substance at several concentrations.

A short description of assay [9]: qHTS Assay for Identification of Small Molecule Agonists for Hypoxia Response Element Signaling Pathway (AID 914; active = well fitted activation curve with a large enough effect in the signal ratio, with a control signal flat, not every such curve was filed as active; the % refers to the signal ratio; note: potency is the fitted concentration of half-maximal effect). The settings on record: ME-180 HRE-bla reporter, beta-lactamase ratio, CoCl2, 17 h; activation: hits give high values. In outline: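 HRE-bla ME-180 assay for agonist-like enhancement of an EC50 CoCl2 stimulus: 17 h at 37 degrees Celsius, CCF4 for 2.5 h, ratiometric 460/530 nm signal converted to %Activity and fitted to AC50.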

In assay [10] the target is Dual specificity protein kinase CLK4 (Homo sapiens) (UniProt Q9HAZ1). In words: qHTS Assay for Inhibitors of CDC-like Kinase 4 (Kinase-Glo Assay) (AID 1770). Note: nearly all actives have a fitted effect of over 65% in size. Note: potency is the fitted concentration of half-maximal effect. Conditions: recombinant Clk4, Kinase-Glo ATP depletion luminescence; series mostly up to 66.7 µM. The method, boiled down:
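Clk4 25 nM, RS peptide 100 uM, ATP 1 uM, pH 7.5 Tris, 10 mM MgCl2, 2.5 mM DTT; 4.5 h RT; ATP depletion read by Kinase-Glo luminescence.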

Assay [11] has the same target. The experiment in a line: qHTS Assay for Inhibitors of CDC-like Kinase 4 (ADP-Glo Assay) (AID 1771). Note: nearly all actives have a fitted effect of over 70% in size. Note: potency is the fitted concentration of half-maximal effect. The settings on record: recombinant CLK4, ADP-Glo luminescence; series mostly up to 80 µM. The method, boiled down: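 ADP production was read by ADP-Glo luminescence after residual ATP depletion, following 1 h room-temperature reaction of 25 nM Clk4, 1 uM ATP and 100 uM RS peptide with MgCl2, EGTA, DTT and Triton X-100.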

Assay [12] shares this target. The experiment in a line: qHTS Assay for Inhibitors of CDC-like Kinase 4 (ADP-FP Assay) (AID 1795). Note: nearly all actives have a fitted effect of over 60% in size. Note: potency is the fitted concentration of half-maximal effect. The settings on record: Transcreener ADP fluorescence polarization; series mostly up to 50 µM. In outline:
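Kinase activity was followed as ADP output, converted from fluorescence polarization with a calibration curve. Reactions ran one hour at low ATP (1 uM) with RS peptide substrate.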

Assay [13] concerns the target Ubiquitin carboxyl-terminal hydrolase 1 (Homo sapiens) (UniProt O94782). The experiment in a line: Inhibitors of USP1/UAF1: Pilot qHTS (AID 504865).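 Note: rhodamine fluorescence freed from ubiquitin-rhodamine substrate followed over time; top concentration of the series differs between compounds; % is set by controls: 0 for no effect and ±100 for the full control effect; nearly all actives have a fitted effect of over 35% in size.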 The settings on record: purified USP1/UAF1, Ub-rhodamine cleavage fluorescence; series mostly up to 54.9 µM. In outline:
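Enzyme-free wells gave the negative control, while test wells held 1nM USP1/UAF1 preincubated with compound for 15 min at room temperature. Ub-Rho at 150nM final started the reaction, and fluorescence at 480/540 nm was recorded kinetically.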

A short description of assay [14]: Primary qHTS for small molecule stabilizers of the endoplasmic reticulum resident proteome: Secreted ER Calcium Modulated Protein (SERCaMP) assay (AID 1508630). Note: % is set by controls: 0 for no effect and ±100 for the full control effect. The settings on record: SH-SY5Y GLuc-SERCaMP (Gaussia luciferase released on ER calcium loss) secretion, thapsigargin, luminescence; series mostly up to 38.4 µM. The method, boiled down: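 The SH-SY5Y reporter protocol was run at 3 concentrations up to 38.3 uM (primary) or 11 concentrations (follow-up): 16 h compound, 100 nM thapsigargin for 4 h, then extracellular luciferase luminescence.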

Assay [15] addresses 3',5'-cyclic-AMP phosphodiesterase 4B (Homo sapiens) (UniProt Q07343). The experiment in a line: qHTS Assay for Inhibitors of PDE-IV (AID 607; active = well fitted activation curve with a large enough effect in the main read-out, with a control signal flat, not every such curve was filed as active; note: potency is the fitted concentration of half-maximal effect). The settings on record: HEK293 ACTOne CNG channel cells, membrane potential fluorescence; series mostly up to 22.9 µM. In outline: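 Cell-based read-out of cAMP via a modified cyclic nucleotide-gated channel and membrane potential dye (535/590 nm) in HEK293 cells expressing PDE4 endogenously. Compounds tested up to 22.9 uM final; 100 uM RO 20-1724 reference.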

The target in assay [16] is Cytochrome P450 3A4 (Homo sapiens) (UniProt P08684). In words: qHTS Assay for Activators of Cytochrome P450 3A4 (AID 885). Note: nearly all actives have a fitted effect of over 65% in size. Conditions: recombinant CYP3A4, Luciferin-PPXE luminescence, 60 min; series mostly up to 57.1 µM. The method, boiled down:
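Luminescent readout of luciferin formed from 25 uM Luciferin-PPXE (KM level) by 20 nM CYP3A4 in 200 mM KPO4, with 60 min NADPH-driven reaction at room temperature after 10 min compound exposure. Ketoconazole (57 uM) defined 100% inhibition.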

Assay [17] in a line: Stat Signaling Pathway (AID 446; active = well fitted curve in either direction with a large enough effect, not every such curve was filed as active;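 note: ME-180 cervical cancer cells given 40 pM IL-6 alongside compound; SIE-controlled beta-lactamase reporter measured as 460/530 nm FRET emission ratio; % is set by controls: 0 for no effect and ±100 for the full control effect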). Conditions: ME-180 (cervical carcinoma) SIE beta-lactamase reporter, IL-6 stimulated, 5 h; at 7.69 µM (top of the series) unless noted. In outline:
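FRET read-out (405 nm excitation, 460/530 nm emission) of a beta-lactamase reporter under a STAT-inducible element in ME-180 cervical carcinoma cells. Cells with compound receive 40 pM IL-6 for 5 h. Values are normalised to AC90 stimulation and AC90 JAK-inhibitor controls.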

For assay [18], the target named is Cytochrome P450 2D6 (Homo sapiens) (UniProt P10635). The experiment in a line: qHTS Assay for Inhibitors and Substrates of Cytochrome P450 2D6 (AID 891). Note: potency is the fitted concentration of half-maximal effect; nearly all actives have a fitted effect of over 60% in size. The settings on record: recombinant CYP2D6, luciferin-ME EGE luminescence; series mostly up to 57.1 µM. In outline:
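Luminescent read-out of luciferin formed by 5 nM human CYP2D6 demethylating 30 uM Luciferin-ME EGE (Km level) over 60 min at room temperature after NADPH regeneration addition. Data normalized to full inhibition by 1.43 uM quinidine.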

Unmarked numbers belong to inactive results. Inconclusive results are not listed. Calls of active or inactive are those of the source. Unless noted, calls come from the whole dose curve; as a rule, active = well fitted curve in the direction sought with a large enough effect; inconclusive = small, poorly fitted or top-dose-only effect, or another doubt; inactive = no such curve, though single readings can be large; an effect the other way counts as inactive or inconclusive.

Chain of Lysosomal acid glucosylceramidase (Homo sapiens) (P04062 whole entry, looked up): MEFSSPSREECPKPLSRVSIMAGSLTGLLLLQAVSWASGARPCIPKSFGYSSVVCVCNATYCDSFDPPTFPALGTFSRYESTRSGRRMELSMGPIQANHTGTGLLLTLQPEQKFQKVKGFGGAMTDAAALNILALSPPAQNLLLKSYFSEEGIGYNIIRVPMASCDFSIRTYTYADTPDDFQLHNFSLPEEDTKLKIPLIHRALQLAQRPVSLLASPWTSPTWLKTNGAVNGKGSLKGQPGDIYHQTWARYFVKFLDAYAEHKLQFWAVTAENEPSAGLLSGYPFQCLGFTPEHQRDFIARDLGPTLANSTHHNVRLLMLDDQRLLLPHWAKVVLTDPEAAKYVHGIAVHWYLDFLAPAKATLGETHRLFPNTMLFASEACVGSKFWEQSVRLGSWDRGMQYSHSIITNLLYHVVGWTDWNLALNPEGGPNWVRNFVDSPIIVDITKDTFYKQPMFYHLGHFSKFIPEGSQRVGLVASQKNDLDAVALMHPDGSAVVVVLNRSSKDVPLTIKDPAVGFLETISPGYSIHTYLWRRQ
Chain of Cytochrome P450 3A4 (Homo sapiens) (P08684 whole entry, looked up): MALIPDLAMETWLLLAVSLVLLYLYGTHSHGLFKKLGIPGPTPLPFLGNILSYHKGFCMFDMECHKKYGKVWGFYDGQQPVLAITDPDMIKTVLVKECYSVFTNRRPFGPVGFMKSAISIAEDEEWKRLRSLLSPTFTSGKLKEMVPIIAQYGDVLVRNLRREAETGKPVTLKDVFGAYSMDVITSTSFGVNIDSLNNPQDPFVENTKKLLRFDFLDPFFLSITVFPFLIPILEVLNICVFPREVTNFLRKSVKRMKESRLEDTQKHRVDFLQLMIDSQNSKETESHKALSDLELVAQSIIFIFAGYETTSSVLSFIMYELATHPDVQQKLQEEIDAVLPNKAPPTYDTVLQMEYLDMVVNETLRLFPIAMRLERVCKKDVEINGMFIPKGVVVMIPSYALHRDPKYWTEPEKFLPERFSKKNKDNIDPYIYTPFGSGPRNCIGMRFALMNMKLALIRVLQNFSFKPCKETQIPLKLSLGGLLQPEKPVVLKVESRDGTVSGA
Chain of 3',5'-cyclic-AMP phosphodiesterase 4B (Homo sapiens) (Q07343 whole entry, looked up): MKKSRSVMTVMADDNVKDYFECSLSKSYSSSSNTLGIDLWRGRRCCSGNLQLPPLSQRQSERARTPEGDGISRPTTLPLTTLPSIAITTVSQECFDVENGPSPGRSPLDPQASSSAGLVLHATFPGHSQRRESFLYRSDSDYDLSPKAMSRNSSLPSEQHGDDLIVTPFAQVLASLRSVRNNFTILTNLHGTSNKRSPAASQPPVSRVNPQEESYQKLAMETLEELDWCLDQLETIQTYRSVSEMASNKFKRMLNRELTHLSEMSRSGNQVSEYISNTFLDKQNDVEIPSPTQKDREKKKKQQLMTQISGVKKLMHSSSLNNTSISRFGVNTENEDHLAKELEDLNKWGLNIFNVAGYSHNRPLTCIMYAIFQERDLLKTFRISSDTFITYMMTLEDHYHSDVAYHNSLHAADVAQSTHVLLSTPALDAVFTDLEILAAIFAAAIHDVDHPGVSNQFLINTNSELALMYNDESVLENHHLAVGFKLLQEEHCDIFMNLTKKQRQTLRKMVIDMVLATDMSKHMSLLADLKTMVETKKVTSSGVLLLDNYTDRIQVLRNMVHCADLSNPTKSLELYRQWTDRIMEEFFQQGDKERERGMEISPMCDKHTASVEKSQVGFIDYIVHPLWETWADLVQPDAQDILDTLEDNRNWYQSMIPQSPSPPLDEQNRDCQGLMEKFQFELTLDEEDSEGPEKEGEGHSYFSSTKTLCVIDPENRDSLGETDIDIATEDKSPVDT
Chain of Dual specificity protein kinase CLK4 (Homo sapiens) (Q9HAZ1 whole entry, looked up): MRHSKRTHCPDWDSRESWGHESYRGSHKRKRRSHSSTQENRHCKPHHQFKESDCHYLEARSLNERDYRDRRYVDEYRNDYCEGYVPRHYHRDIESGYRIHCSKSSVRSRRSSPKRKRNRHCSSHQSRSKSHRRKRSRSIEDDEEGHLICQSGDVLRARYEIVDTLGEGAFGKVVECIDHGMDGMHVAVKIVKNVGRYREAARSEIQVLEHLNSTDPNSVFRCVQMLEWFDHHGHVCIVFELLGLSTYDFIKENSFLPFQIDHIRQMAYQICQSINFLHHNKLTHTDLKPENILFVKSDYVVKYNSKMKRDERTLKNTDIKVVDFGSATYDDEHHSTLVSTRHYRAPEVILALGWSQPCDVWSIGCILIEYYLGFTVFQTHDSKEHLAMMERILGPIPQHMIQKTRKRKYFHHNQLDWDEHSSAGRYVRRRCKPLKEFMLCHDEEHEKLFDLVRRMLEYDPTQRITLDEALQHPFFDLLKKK
Chain of Cytochrome P450 1A2 (Homo sapiens) (P05177 whole entry, looked up): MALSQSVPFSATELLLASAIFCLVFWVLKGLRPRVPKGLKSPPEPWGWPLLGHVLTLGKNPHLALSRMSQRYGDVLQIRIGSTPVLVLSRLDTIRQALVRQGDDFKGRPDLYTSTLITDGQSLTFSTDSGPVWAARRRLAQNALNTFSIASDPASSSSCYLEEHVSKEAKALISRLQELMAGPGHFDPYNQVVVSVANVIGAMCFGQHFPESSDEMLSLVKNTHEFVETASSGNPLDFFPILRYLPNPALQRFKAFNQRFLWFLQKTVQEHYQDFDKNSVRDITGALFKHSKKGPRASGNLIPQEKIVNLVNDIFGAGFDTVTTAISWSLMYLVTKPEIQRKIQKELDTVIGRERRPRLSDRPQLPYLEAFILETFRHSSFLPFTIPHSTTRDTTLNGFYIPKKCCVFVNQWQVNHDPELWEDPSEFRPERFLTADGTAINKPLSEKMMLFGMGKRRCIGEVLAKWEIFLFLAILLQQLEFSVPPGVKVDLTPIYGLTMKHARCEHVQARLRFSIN
Chain of Ubiquitin carboxyl-terminal hydrolase 1 (Homo sapiens) (O94782 whole entry, looked up): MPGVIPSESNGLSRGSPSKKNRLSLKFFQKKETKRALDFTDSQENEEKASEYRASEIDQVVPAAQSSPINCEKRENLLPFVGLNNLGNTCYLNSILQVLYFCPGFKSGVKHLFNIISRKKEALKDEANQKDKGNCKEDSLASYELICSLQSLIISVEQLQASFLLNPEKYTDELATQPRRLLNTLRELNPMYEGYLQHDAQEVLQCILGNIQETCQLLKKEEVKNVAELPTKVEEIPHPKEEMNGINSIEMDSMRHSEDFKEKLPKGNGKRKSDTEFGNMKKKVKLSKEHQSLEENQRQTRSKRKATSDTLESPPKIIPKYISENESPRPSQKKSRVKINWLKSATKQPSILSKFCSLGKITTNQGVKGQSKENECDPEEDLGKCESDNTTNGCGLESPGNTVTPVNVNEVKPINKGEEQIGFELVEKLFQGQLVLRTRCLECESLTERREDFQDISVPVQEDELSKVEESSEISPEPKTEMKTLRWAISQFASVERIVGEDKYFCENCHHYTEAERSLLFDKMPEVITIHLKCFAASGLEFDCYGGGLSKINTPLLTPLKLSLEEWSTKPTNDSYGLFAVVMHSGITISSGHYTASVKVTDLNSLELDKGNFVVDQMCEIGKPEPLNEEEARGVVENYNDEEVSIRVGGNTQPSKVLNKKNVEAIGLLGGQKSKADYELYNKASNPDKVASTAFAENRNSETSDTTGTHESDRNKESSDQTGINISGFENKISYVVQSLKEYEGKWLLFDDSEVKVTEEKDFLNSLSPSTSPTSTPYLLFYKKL
Chain of Cytochrome P450 2C19 (Homo sapiens) (P33261 whole entry, looked up): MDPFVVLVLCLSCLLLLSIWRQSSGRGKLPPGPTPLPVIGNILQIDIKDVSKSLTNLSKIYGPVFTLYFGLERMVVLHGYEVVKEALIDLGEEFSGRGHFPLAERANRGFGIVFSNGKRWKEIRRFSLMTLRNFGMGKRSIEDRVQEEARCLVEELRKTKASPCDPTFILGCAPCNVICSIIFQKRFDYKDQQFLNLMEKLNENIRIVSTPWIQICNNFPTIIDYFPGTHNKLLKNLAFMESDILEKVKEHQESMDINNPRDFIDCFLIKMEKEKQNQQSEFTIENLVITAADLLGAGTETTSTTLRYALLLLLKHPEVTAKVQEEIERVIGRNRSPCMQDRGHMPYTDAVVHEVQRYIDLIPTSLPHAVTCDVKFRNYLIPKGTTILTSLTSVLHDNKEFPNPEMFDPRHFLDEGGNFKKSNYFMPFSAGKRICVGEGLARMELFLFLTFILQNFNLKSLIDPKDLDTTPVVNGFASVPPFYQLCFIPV

On to `CCNc1ncc2nc(-c3ccc(Cl)cc3)c(=O)n(Cc3ccc(F)cc3)c2n1`, for which the Potency is over 11.4 µM in assay [1]; 12.6 µM (active) in assay [2]; over 9.22 µM in [4]; over 46 µM in [5]; 0.1 µM (active) in assay [9]. For the same molecule, the activity change, negative = inhibition in assay [3] was -1.59%. The Potency entry in assay [6], in assay [7], in [8], in assay [10], in [11] and in assay [12] was “inactive” each time. For the same molecule, in [13], the Potency result was “inactive”. In addition, in assay [14], the result was inactive.
Turning to `CN1CCN(c2ncc3nc(-c4cn(C)c5ccccc45)c(=O)n(CCc4ccccc4)c3n2)CC1`, the Potency is over 11.4 µM in assay [1], over 9.22 µM in assay [4], over 46 µM in [5] and 3.16 µM (active) in assay [9]. Moreover, the Potency result in [2], in assay [6], in assay [15], in [16], in assay [10] and in [11] was “inactive” throughout. Further, the Potency result in [12] and in assay [13] was “inactive” in each case. For the same molecule, the result in assay [14] was inactive.
With `CN(C)c1ncc2nc(-c3ccc(Cl)cc3)c(=O)n(-c3ccccc3)c2n1`, the Potency in [1] is over 11.4 µM; in assay [2], 5.01 µM (active); in assay [4], over 9.22 µM; in assay [5] it was over 46 µM; in assay [15], 1 µM (active); in [9], 2.51 µM (active). Also, the Potency result in [6], in assay [10], in [11], in [12] and in assay [13] was “inactive” throughout. In addition, the result in assay [14] was inactive.
In the case of `c1ccc(CNc2ncnc3ccc(-c4ccc5c(c4)OCO5)cc23)cc1`, the Potency is over 11.4 µM in [1]; 0.2 µM (active) in assay [2]; over 46 µM in assay [4]; over 46 µM in assay [5]; 2 µM (active) in assay [7]; 3.16 µM (active) in [8]. Further, the Potency in assay [10] is 0.158 µM (active); in [11], 0.178 µM (active); in assay [12] it was 0.0355 µM (active). Also, the activity change, negative = inhibition in assay [3] is -4.08%. The activity, negative = inhibition in assay [17] is -5.81%. Also, the Potency entry in assay [6], in assay [16] and in [13] was “inactive” throughout. In addition, the result in [14] was inactive.
As to `O=c1c(CCc2ccccc2)nc2cncnc2n1Cc1ccccc1Cl`, the Potency is over 11.4 µM in [1], 12.6 µM (active) in assay [2], over 46 µM in assay [4] and over 46 µM in [5]. Besides, in [3], the activity change, negative = inhibition was -6.53%. Also, in assay [17], the activity, negative = inhibition is -12.1%. Besides, the Potency result in assay [6], in assay [16], in assay [10], in [11], in assay [12] and in assay [13] was “inactive” each time. Moreover, the outcome in assay [14] was inactive.
Regarding `Fc1ccc(Nc2ncnc3ccc(-c4ccoc4)cc23)cc1`, the Potency in [1] is over 11.4 µM; in assay [2], 1 µM (active); in assay [4], over 46 µM; in assay [5], over 46 µM; in [10], 0.631 µM (active); in [11], 0.708 µM (active). The Potency in assay [12] was 0.355 µM (active). The activity change, negative = inhibition in [3] is 10.4%. Also, the activity, negative = inhibition in assay [17] is -22.9%. Besides, the Potency entry in assay [6], in assay [16] and in assay [13] was “inactive” each time. Besides, the result in assay [14] was inactive.
On to `COc1ccc2[nH]cc(CCNc3ncnc4ccc(-c5c(C)noc5C)cc34)c2c1`, for which the Potency was over 11.4 µM in assay [1]; 7.94 µM (active) in assay [2]; over 46 µM in assay [4]; over 46 µM in assay [5]; 3.16 µM (active) in assay [7]; 6.31 µM (active) in [18]. For the same molecule, the Potency in assay [8] is 3.98 µM (active); in assay [10], 7.94 µM (active); in [11] it was 5.01 µM (active); in assay [12], 3.98 µM (active). The Potency result in [6], in [15], in assay [16] and in assay [13] was “inactive” throughout. The outcome in [14] was inactive.
